# Data as given in PubChem BioAssay (NCATS).
# The source made the active and inactive calls. Calls follow the shape of the dose curve; as a rule, active = well fitted activation curve with a large enough effect; inconclusive = small, poorly fitted or top-dose-only effect; inactive = flat fitted curve, though single readings scatter.
# Assay: Confirmation and Secondary Assay for Modulators of Hemoglobin Beta Chain Splicing at IVS2 705 locus (AID 930); also: % of control where 0% means no effect
# Conditions: HeLa EGFP-705 splicing reporter, GFP fluorescence, 48 h; series mostly up to 46.1 µM; activation: at the top concentration
# Excerpt: NIH Chemical Genomics Center [NCGC] NIH Molecular Libraries Screening Centers Network [MLSCN] MLSCN Grant: 1 X01 MH080684-01 PI Name: Dr. Ryszard Kole NCGC Assay Overview: Modulation of Alternative Splicing as Therapy Abnormal splicing is associated with a number of diseases, including cancer and genetic diseases such as cystic fibrosis, muscular dystrophy and beta-thalassemia. Alteration of disease associated splicing patterns provides a promising target for treatment. […] Mutations in the second intron of the b-globin gene at positions 654 or 705 are clinically relevant and cause mis-splicing which results in an out of frame gene product. […] EGFP-705 HeLa Cells as screen system. HeLa cell lines were stably transfected with a construct in which the EGFP (enhanced green fluorescent protein) cDNA was interrupted by the second intron of the beta-globin gene (IVS2-705). The ISV2 intron contains mutations which cause mis-splicing of EGFP and premature termination of EGFP which results in a nonfluorescent protein product. […] Expression of the transgene was driven by the CMV promoter. We concluded that a low molecular weight compound, which restored correct splicing of intron 2 would also generate functional EGFP protein, resulting in a fluorescent signal. Thus, the HeLa cells that express the EGFP-705 construct can be used for validation of splice site specificity of compounds identified in primary screening of the ISV2 654 construct.
# NCGC Assay Protocol Summary: Confirmatory Screening. Freshly thawed HeLa EGFP-705 cells were seeded in 5 ul of optimem media (Invitrogen) containing 2 % fetal calf serum (Hyclone) and 1x penicillin/streptomycin (Invitrogen) at a concentration of 500 cells per well in 1536-well plates. Cells were incubated overnight at 37C in 5% CO2. The next day, cells were treated with DMSO, 500 nM antisense ISV2 654 PNA control oligo, or library compound and allowed to grow at 37C in 5% CO2 for 2 days. The PNA oligo blocked the mutation site in the intron and allowed proper (wild type) splicing to occur, resulting in full length EGFP expression and also allowed for optimization of the assay parameters. Plates were read in the Acumen Explorer (TTP Labtech) using 488 nm laser excitation and 500-520 nm emission PMT filter in a 1 x 8 uM capture mode. Fluorescnet objects ranging in size from 5 to 250 uM were measured and the total peak GFP intensity for each well was used for data analysis. Keywords: Thalassemia, beta-thalassemia, beta-globin, EGFP, ISV2 654, ISV2 705, SSO, PNA, antisense, splicing, MLSMR, MLSCN, NIH Roadmap, qHTS, NCGC
SMILES,activation,outcome
Oc1cc2c(cc1O)C1c3ccc(O)c(O)c3OCC1(O)C2 (stereo not given),2.03% (inactive),
COc1ccc(C(C)=O)c(O)c1,-2.3% (inactive),
OCC(O)C(O)C(O)CO (stereo not given),,inactive
CCCCCCCCCCCC(CC1OC(=O)C1CCCCCC)OC(=O)C(CC(C)C)NC=O (stereo not given),1.24% (inactive),
CCC(C(=O)O)C1CCC(C)C(C(C)C(O)C(C)C(=O)C(CC)C2OC3(C=CC(O)[C@@]4(CC[C@](C)(C5CC[C@@](O)(CC)C(C)O5)O4)O3)C(C)CC2C)O1 (stereo not given in full),-0.502% (inactive),
c1coc(CNc2ncnc3nc[nH]c23)c1,3.18% (inactive),
Cc1ccc(O)c(C(CCN(C(C)C)C(C)C)c2ccccc2)c1 (stereo not given),0.377% [at 38.3 µM] (inactive),
C[C@@]12C(=O)OC(=O)[C@@]1(C)C1CCC2O1,-0.595% [at 38.3 µM] (inactive),
CC(Cc1ccc(O)c(O)c1)(NN)C(=O)O (stereo not given),-0.0854% [at 38.3 µM] (inactive),
Cc1cc(O)c2c(c1)C(=O)c1cccc(O)c1C2=O,1.49% [at 38.3 µM] (inactive),
